# Reference: PubChem BioAssay (NCI)
# About 79,000 compounds went through this panel and 15% of them were active in at least one assay; those are over-represented in the sample as a whole. A number with no mark means an inactive call. The source made the active and inactive calls. Rule as the data show it: active = growth inhibition above about 70%; inactive = the rest.
# Tests used:
# [1] = NCI Yeast Anticancer Drug Screen. Data for the rad50 strain (AID 155);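 also: 0% = growth of vehicle-only cultures of the same strain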; conditions: S. cerevisiae rad50 strain growth inhibition; at 50.0 µM; stronger effect = higher value
# Outline: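 Growth of the mutant yeast was measured after compound exposure and referenced to vehicle-treated cultures.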
# [2] = NCI Yeast Anticancer Drug Screen. Data for the mec2-1 strain (AID 157); conditions: S. cerevisiae mec2-1 strain, at 50.0 µM, stronger effect = higher value
# Outline: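 Each compound was tested on mec2-1 yeast, a strain altered in DNA damage repair or cell cycle control. Growth inhibition is reported relative to vehicle.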
# [3] = NCI Yeast Anticancer Drug Screen. Data for the sgs1 mgt1 strain (AID 161);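 also: 0% = growth of cultures given vehicle only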; conditions: S. cerevisiae sgs1 mgt1 strain, at 50.0 µM, stronger effect = higher value
# Outline: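 Mutant yeast exposed to compound; growth scored against vehicle-only wells.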
# [4] = NCI Yeast Anticancer Drug Screen. Data for the cln2 rad14 strain (AID 165);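 also: 0% = growth equal to vehicle treated cultures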; conditions: S. cerevisiae cln2 rad14 strain, at 50.0 µM, stronger effect = higher value
# Outline: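 Test compounds were added to cln2 rad14 yeast cultures; inhibition of growth was then determined by comparison with vehicle treatment.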
# [5] = NCI Yeast Anticancer Drug Screen. Data for the bub3 strain (AID 167); conditions: S. cerevisiae bub3 mutant strain, at 50.0 µM, stronger effect = higher value
# Outline: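 Whole-cell yeast assay. The mutant strain was incubated with compounds, and growth inhibition was determined by comparison with vehicle-treated cells.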
# [6] = NCI Yeast Anticancer Drug Screen. Data for the mlh1 rad18 strain (AID 175); conditions: S. cerevisiae mlh1 rad18 strain growth inhibition; at 50.0 µM; stronger effect = higher value
# Outline: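 Inhibition values reflect reduced growth of mutant yeast versus vehicle-treated controls following compound exposure; the mutations affect DNA damage repair.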
Compound,growth inhibition [1],growth inhibition [2],growth inhibition [3],growth inhibition [4],growth inhibition [5],growth inhibition [6]
C=CCOC(=O)NC(Cc1ccc(O)cc1)C(=O)O (stereo unspecified),-0.05%,-4.85%,4.5%,3.65%,-10.8%,-2.45%
Cn1c(=O)c2c(nc(CCNC(=O)c3ccccc3)n2C)n(C)c1=O,-1.15%,-7.75%,11.1%,-27.4%,5.6%,-17.1%
O=C(Oc1ccccc1OC(=O)c1ccc(Cl)cc1)c1ccc(Cl)cc1,3.15%,6.4%,12.7%,6.7%,-2.65%,8.6%
CC1(C)CC2(C)NCCN2C(=S)N1 (stereo unspecified),3.25%,2.3%,15.8%,12.2%,-5.45%,-7.8%
COc1ccc(OC)c(NC(=O)OCc2ccc3c(c2)OCO3)c1,1.25%,-14%,5.45%,10.2%,26.9%,-4.7%
COc1cc(C2c3cc4c(cc3OC(O)C2C)OCO4)cc(OC)c1OC (stereo unspecified),-11.9%,4.85%,11.7%,-46.6%,16.1%,-4.15%
CNC(=O)NC1C(O)COC(OC)C1O (stereo unspecified),-2.65%,3.4%,-0.6%,-37.1%,-4.15%,0.25%
CCOC(=O)c1c(C)c(C)cc(C)c1C,-4.75%,-7.6%,-5.45%,6.15%,2.3%,-10.8%
COC(=O)CSc1[nH]c2nc(C)nc(Nc3ccccc3)c2c1C#N,-13.8%,-19.2%,-9.85%,-6.75%,-27.8%,16.1%
CN(C)c1nnnn1-c1c(N)n(C)c(=O)n(C)c1=O,-30.1%,-23.2%,0%,6.4%,-26.8%,-27.1%
Cn1c(=O)c2c(nc(N)n2C)n(C)c1=O,-16.8%,-8.35%,5.8%,-30.2%,-33.6%,-20.4%
COc1ccccc1C(C)C,-11.1%,-3.8%,-0.85%,-21.8%,-6.45%,-16.2%
O=S(O)CCCSSc1ccccc1,38.5%,22.4%,40.1%,56.1%,40.7%,67.2%
Cc1ccc2cc(N(C)C)ccc2[n+]1C,29.9%,24.1%,39.9%,34.4%,22.2%,30.8%
Cc1ccc(S(=O)(=O)C(Cl)(SCl)Sc2ccccc2)cc1 (stereo unspecified),64%,41.2%,74.9% (active),47.3%,46.4%,77.9% (active)
CSc1nc2c(nc(N)n2C2OC(CO)C(O)C(O)C2O)c(=O)n1C (stereo unspecified),3.1%,20%,26.3%,33.9%,11.2%,39.4%
O=C1CC2CCCCC2CC1c1ccc(OCc2ccccc2)c(OCc2ccccc2)c1 (stereo unspecified),-6.7%,-0.25%,23.6%,9.1%,-3.55%,-13.7%
CC[N+](C)(CC)C(Cc1ccccc1)c1ccccc1 (stereo unspecified),1%,8.8%,24.6%,23%,-5.8%,4.3%
O=C1c2cccc3c([N+](=O)[O-])ccc(c23)C(=O)N1CC1CCCO1 (stereo unspecified),71.3% (active),51%,87.1% (active),40.8%,51.8%,73.5% (active)
C[N+](C)(C)c1cc2c(nn1)Nc1ccccc1S2,17.4%,3.8%,-2.75%,14.7%,-17.8%,8.35%
Cc1ccc(C)c(I)c1,7.2%,-3.55%,6.1%,-9.95%,-2.55%,14.1%

Compound,growth inhibition [1],growth inhibition [2],growth inhibition [3],growth inhibition [4],growth inhibition [5],growth inhibition [6]
NC(=S)Nc1ccccc1-c1ccccc1,36.2%,13.8%,25%,-6.9%,32.5%,33.2%
O=NN(CCCl)C(=O)NC1CCC(C(=O)O)CC1 (stereo unspecified),29.6%,-2.05%,-6.65%,-7.8%,-0.75%,2.4%
CCN(CC)C1=CC(=O)C(N(CC)CC)=CC1=O,1.25%,0.15%,-7%,-4.5%,13.1%,2.35%
Nc1ccc2c(c1)C1Oc3ccccc3CC1CO2 (stereo unspecified),33%,6.55%,20.1%,8.05%,12.8%,47.2%
OC(c1ccc(Cl)cc1)c1nc2ccccc2[nH]1 (stereo unspecified),40.8%,18.4%,35.5%,15.9%,19.1%,33.5%
O=c1ccc(=O)n(-c2ccc(Cl)cc2)[nH]1,-8.1%,-21.8%,-12.7%,23.4%,-6%,-9.9%
COc1ccc(C(=O)C(C(=O)C(=O)Nc2ccc(Cl)c(Cl)c2)c2ccc(OC)cc2)cc1 (stereo unspecified),-0.6%,11.2%,-34.4%,38.1%,8.95%,-17.3%
CC(=O)OCC1OC(n2c(S)c(C#N)c(-c3ccccc3)c(C#N)c2=O)C(OC(C)=O)C(OC(C)=O)C1OC(C)=O (stereo unspecified),22.1%,8.45%,-17.3%,-7.4%,-21.2%,-37.1%
CC(=O)C[n+]1ccccc1Oc1ccccc1,5.9%,4.15%,4.25%,11.2%,12.8%,3.75%
O=C(O)C(Cc1cccs1)C(=O)OCCc1ccccc1 (stereo unspecified),-4.95%,-6.45%,1.05%,-10.8%,-13.7%,21.7%
O=c1nc(NO)cnn1C1OC(CO)C(O)C1O (stereo unspecified),13.7%,-0.2%,16.4%,-26.4%,-11.8%,11.7%
CN=NNc1ccc(C(=O)NC(C)C)cc1,-3.65%,-2%,-8.2%,-1.15%,-13.7%,-14.7%
CCOC(=O)/C(O)=C/c1cc(=O)n(C)c2ccccc12,-6.6%,10.7%,-5.8%,-21.8%,-9.9%,-17.4%
CCCC1OC1(CC)C(=O)OCC(CC)(COC(=O)C1(CC)OC1CCC)COC(=O)C1(CC)OC1CCC (stereo unspecified),-7.4%,-19.5%,1.25%,-2.05%,4.35%,4%
COc1cc(N=Nc2ccc(N)nc2N)c(OC)cc1N=Nc1ccc([N+](=O)[O-])cc1,12.6%,23%,1.8%,21.6%,9.4%,27.1%
Clc1ccc2sc(-n3ccc4ccccc43)nc2c1,-35.9%,-12.3%,-24.7%,7.65%,-15.4%,-30.7%
CCCCOC(=O)/C=C/c1ccc(OC(C)C)cc1,3.95%,-9%,-9.4%,-48.1%,19.9%,-10.4%
COc1ccc(N=Nc2ccccc2)cc1,3%,3.8%,-5.6%,-10.6%,-11.8%,-4.95%
CSC(=O)/C=C1\SS/C(=C\C(=O)SC)S1,-10%,-10.4%,-13.1%,-5%,-11.2%,-16.1%
COC(=O)C(=O)c1c(C(=O)OC)nc2[nH]n(-c3ccccc3)c(=O)c2c1Cc1ccccc1,-5.85%,1.05%,1.6%,-45.9%,-37.5%,8.25%
